Source: the supplement of paper PMC7530171
Where a name gives a salt, the structure may show the parent alone. ± gives the standard deviation.

tested on: THP-1; experiment: THP-1 cell loss relative to DMSO control; higher = more host cell loss (toxicity); extreme values may be limits of the assay; details: 10 µM; 4 days; infection: M. tuberculosis H37Rv
Description: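 OICR kinase inhibitor library screened in duplicate at 10 uM against M. tuberculosis-infected THP-1 macrophages, 4 days at 37 C. THP-1 cell loss (cytotoxicity or loss of adherence) was quantified from Hoechst-stained nuclei counts by high-content imaging and normalised to the 1% DMSO control; 100 = complete loss of host cells.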

Compound	THP-1 cell loss [%]
Fc1ccc(Cl)cc1-c1nc(Nc2ccncc2)c2nccnc2n1	7.31 ± 3.9
C=CCn1c(=O)c2cnc(Nc3ccc(N4CCN(C)CC4)cc3)nc2n1-c1cccc(C(C)(C)O)n1	37 ± 4.8
O=C(C=Cc1ccccc1)NC(NC(=S)Nc1ccc(Cl)cc1)C(Cl)(Cl)Cl (stereo not given)	63.6 ± 52
Oc1cccc(-c2nc(N3CCOCC3)c3sccc3n2)c1 [PI3-Kinase a Inhibitor 2]	62 ± 6.5
Cc1[nH]c(/C=C2\C(=O)Nc3ccc(S(=O)(=O)N(C)c4cccc(Cl)c4)cc32)c(C)c1C(=O)N1CCN(C)CC1	65.8 ± 13
N#Cc1c(NC(=O)c2cccc3ccccc23)sc2c1CCCC2	60.6 ± 15
CCc1cc(Nc2nccc(-c3c(-c4ccc(OC)c(C(=O)Nc5c(F)cccc5F)c4)nc4ccccn34)n2)c(OC)cc1N1CCC(N2CCN(S(C)(=O)=O)CC2)CC1	10.9 ± 13
Nc1nccc(-c2c(-c3ccc(F)cc3)ncn2C2CCCCC2)n1	75 ± 8.6
CC(=O)c1ccc(N2CCOCC2)cc1O	16.46 ± 0.081
COc1cc2ncnc(Nc3cccc(Br)c3)c2cc1OC	72.7 ± 4
CNC(=O)c1cc(Oc2ccc(NC(=O)Nc3ccc(Cl)c(C(F)(F)F)c3)cc2)ccn1 [Sorafenib]	100
Cn1cc(C2=C(c3cn(CCCSC(=N)N)c4ccccc34)C(=O)NC2=O)c2ccccc21 [Ro-31-8220 mesylate]	100
O=C(NOC[C@H](O)CO)c1ccc(F)c(F)c1Nc1ccc(I)cc1F	100
O=C(Nc1cccc(Cl)c1)Nc1ncc(CCNc2ncnc3ccsc23)s1	80.2 ± 4.3
O=c1cc(N2CCOCC2)oc2c1ccc1ccccc12	24.4 ± 6.4
Nc1ncnc2nc(-c3ccc(N4CCOCC4)nc3)cc(-c3cccc(Br)c3)c12 [ABT-702 dihydrochloride]	24.4 ± 13
COc1cc2c(N3CCN(C(=O)Nc4ccc(OC(C)C)cc4)CC3)ncnc2cc1OCCCN1CCCCC1	4.46 ± 6.3
CC[C@H](Nc1ncnc2[nH]cnc12)c1nc2cccc(F)c2c(=O)n1-c1ccccc1	35.9 ± 6.3
C[C@@H](Oc1cc(-c2cnn(C3CCNCC3)c2)cnc1N)c1c(Cl)ccc(F)c1Cl	33.8 ± 9.9
Cc1cc(C(=O)NOCCO)c(Nc2ccc(I)cc2F)n(C)c1=O	100
